Only some compounds are listed: those with a hit (about 3.5% of all), similar ones and a draw of the others.
Mcl1-Noxa inh: Mcl-1/Noxa binding inhibitors, primary screen, biochemical, TR-FRET, 1536-well; AID 1022, 2008; inhibition, % at 21.7 µM; 1.5% of 220,000 active; Induced myeloid leukemia cell differentiation protein Mcl-1 (Homo sapiens), Q07820; TR-FRET Mcl-1/Noxa peptide binding, 2 h;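 active means compounds that cut the protein-peptide binding signal by more than 50% relative to plate controls in a single-dose test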;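 further: His-tagged Mcl-1 with rhodamine Noxa BH3 peptide and terbium anti-His antibody; 0% = Mcl-1 plus Noxa peptide wells and 100% = peptide-only wells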
Target sequence (Q07820 whole entry, looked up): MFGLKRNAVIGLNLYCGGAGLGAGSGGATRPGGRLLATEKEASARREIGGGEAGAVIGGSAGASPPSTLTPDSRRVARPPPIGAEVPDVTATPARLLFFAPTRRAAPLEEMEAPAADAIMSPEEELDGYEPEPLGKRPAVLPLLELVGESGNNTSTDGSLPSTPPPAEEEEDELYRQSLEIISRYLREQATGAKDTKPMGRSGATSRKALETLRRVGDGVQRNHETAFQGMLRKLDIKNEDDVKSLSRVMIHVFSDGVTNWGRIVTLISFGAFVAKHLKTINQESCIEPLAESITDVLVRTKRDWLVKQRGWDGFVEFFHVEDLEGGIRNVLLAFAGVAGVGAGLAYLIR
Mcl1-Bid inh: Mcl-1/Bid binding inhibitors, primary screen, biochemical, TR-FRET, 1536-well | Induced myeloid leukemia cell differentiation protein Mcl-1 (Homo sapiens), Q07820 | TR-FRET Mcl-1/Bid-Dy647 peptide binding | inhibition, % at 21.7 µM | 0.97% of 220,000 active | AID 1021, 2008;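 active means compounds that cut the binding signal by more than half at the single screening dose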;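 further: His-tagged Mcl-1 with europium anti-His antibody binding Bid BH3 peptide; 0% = Mcl-1 plus peptide wells and 100% = peptide-only wells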
14-3-3 Bad PPI: inhibitors of 14-3-3 zeta/Bad binding, primary screen, biochemical, TR-FRET, bovine 14-3-3 zeta; AID 781, 2007; TR-FRET 14-3-3zeta/Dy647-pBad peptide displacement, 1 h; inhibition, % at 21.7 µM; 0.71% of 220,000 active; 14-3-3 protein zeta/delta (Bos taurus), P63103;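 active means inhibition above about 70%, limit read from the data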;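 further: 0% = full 14-3-3 plus peptide FRET controls and 100% = background without 14-3-3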
Target sequence (P63103 whole entry, looked up): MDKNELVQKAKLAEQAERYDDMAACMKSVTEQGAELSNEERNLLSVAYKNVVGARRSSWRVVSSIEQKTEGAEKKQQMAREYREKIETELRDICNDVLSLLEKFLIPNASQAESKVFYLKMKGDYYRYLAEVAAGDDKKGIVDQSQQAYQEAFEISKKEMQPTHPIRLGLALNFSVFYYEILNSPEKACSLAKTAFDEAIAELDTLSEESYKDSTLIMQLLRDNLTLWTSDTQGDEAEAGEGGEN
Hck Nef HTS: inhibitors of Nef-activated human Hck kinase, primary screen, biochemical, Z-Lyte FRET, 384-well, Hck-YEEI | AID 463187, 2010 | inhibition, % at 20 µM | 0.68% of 220,000 active | Recombinant Hck-YEEI plus Nef, Z-Lyte FRET kinase assay;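 active means Hck-Nef kinase inhibition above about 50%, limit read from the data; inactive means inhibition below that limit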;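 further: 0% = DMSO with Hck plus Nef and 100% = Hck alone without Nef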
eIF4E 4G PPI: eIF4E–eIF4G protein interaction inhibitors, primary screen, biochemical, uHTS, TR-FRET, eIF4GI fragment. Eukaryotic translation initiation factor 4E (Mus musculus) + Eukaryotic translation …. TR-FRET eIF4E-eIF4GI(517-606) binding, 2 h. inhibition, % at 21.7 µM. 0.37% of 220,000 active. AID 782, 2007;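 active means inhibition above about 30%, limit read from the data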;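 further: 0% = full FRET control wells and 100% = background wells lacking eIF4GI fragment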
Bim-Mcl-1: inhibitors of Bim peptide binding to Mcl-1, primary screen, biochemical, bead-based flow cytometry, multiplex; Induced myeloid leukemia cell differentiation protein Mcl-1 (Homo sapiens), Q07820; Bim peptide-Mcl-1 binding; inhibition, % at 10 µM; 0.1% of 190,000 active; AID 1009, 2008; in the data active means inhibition above about 40%;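 further: 0% = no compound tracer wells and 100% = peptide blocker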
* marks the source's active call; other numbers are inactive results; x = no result given; [ ] = dose if it differs, or a comment.

SMILES | Mcl1-Noxa inh | Mcl1-Bid inh | 14-3-3 Bad PPI | Hck Nef HTS | eIF4E 4G PPI | Bim-Mcl-1
N#CC1=C2N=C(N)c3ccccc3N2C2=C(C(=O)CCC2)C1c1ccc(F)cc1 (stereo not drawn) | -12 | -73 | -9 | 19 | 94* | x
N#CCSc1nc2cc(C(=O)N3CCC(C(N)=O)CC3)ccc2c2nc3ccccc3n12 | 51* | 2 | 18 | 3 | -1 | 0
CC(=O)C1=C(O)C(=O)N(c2cccnc2)C1c1ccc(Cl)cc1 (stereo not drawn) | 20 | -21 | 83* | -3 | 6 | -3
CCOC(=O)C1CCCCN1Cc1cccc(F)c1 (stereo not drawn) | 27 | 47 | 71* | 0 | 4 | -1
Brc1cccc(OCCn2ccnc2)c1 | 24 | 24 | 35 | 0 | 0 | -2
Cc1cccc(-n2c(=O)c(C#N)cc3c(=O)n4ccccc4nc32)c1 | 3 | -2 | 3 | 199* | 0 | 0
Cc1ccc2nc(-c3ccc(NC(=O)CSc4nc(N)cc(=O)[nH]4)cc3)sc2c1 | 32 | 53* | 40 | 47 | 10 | x
Cc1ccccc1Cn1ccc(NC(=O)c2cc3ncc(Br)cn3n2)n1 | 20 | -81 | 13 | 16 | 14 | -1
Cc1ccc(S(=O)(=O)n2c3ccc(F)cc3c3nc(C)sc32)cc1 | -1 | -24 | -9 | 3 | 18 | -29
CCc1c(C)c2cc(Cl)c(O)c(CN(CC)CC)c2oc1=O | 4 | -2 | 6 | 115* | 7 | -1
Cc1csc(CCc2nc(C)cs2)n1 | -10 | 100* | 2 | -1 | 2 | -5
COc1cc(CC(CC(=O)O)CC(C)OCc2ccccc2)cc(OC)c1 (stereo not drawn) | 9 | -15 | 3 | 3 | 15 | -3
O=C(/C=C/N1CCOCC1)c1cc2ccccc2o1 | 6 | 75* | -24 | 2 | 3 | 2
CC1Cc2ccccc2N1C1=CC(=O)CCC1 (stereo not drawn) | 6 | -30 | -16 | 25 | -1 | -1
Clc1cc(Cl)cc(CN2CCSCC2)c1 | -9 | -30 | 1 | 5 | 2 | x
N#Cc1c(-c2ccco2)cc(-c2ccc(F)cc2)nc1N | 65* | 5 | x | 10 | x | 0
O=[N+]([O-])c1cc(Br)c(O)c(/C=N/Nc2nnnn2-c2cccc3ccccc23)c1 | 34 | 66* | 43 | 11 | 44*[fluorescence artefact?] | -1
Cc1ccc(C(=O)NC2CCCCNC2=O)cc1 (stereo not drawn) | -17 | -20 | -2 | 14 | 90* | x
CCOc1cccc(OCCCCn2ccnc2)c1 | 36 | 58* | 34 | 1 | 36* | -2
CC(=O)n1cc([C@H]2C=C(C(=O)N3CCN(Cc4ccc5c(c4)OCO5)CC3)O[C@@H](OCCCCO)C2)c2ccccc21 | 4 | -2 | -2 | 3 | 1 | 0
Cc1ccsc1C(=O)OCC(=O)N1CCOCC1 | 2 | 67* | -2 | -2 | 1 | -5
BrC(=C\c1ccccc1)/C=N/N1CCN(c2ccccc2)CC1 | 24 | -43 | -3 | 4 | 3 | 43*
O=C(CCCc1cccs1)Nc1nccs1 | 10 | 11 | 17 | 19 | 2 | 0
Cc1ccc(S(=O)(=O)N2CCC(C(=O)Nc3nnc(-c4ccco4)s3)CC2)cc1 | -50 | -8 | -19 | 0 | -25 | -2
CC(C)OC(=O)CSc1nnnn1-c1ccc2c(c1)OCCO2 | 7 | -29 | 5 | -1 | 3 | -6
SMILES | Mcl1-Noxa inh | Mcl1-Bid inh | 14-3-3 Bad PPI | Hck Nef HTS | eIF4E 4G PPI | Bim-Mcl-1
COc1ccccc1CNC(=O)CN(C)S(=O)(=O)c1cccc2cccnc12 | 5 | -6 | 5 | 17 | 96* | x
O=C(NCc1ccco1)/C(=C\c1cccs1)NC(=O)c1ccco1 | 4 | -20 | -3 | -3 | -1 | -3
O=c1[nH]cc(N(CCO)CCO)c(=O)[nH]1 | 14 | -34 | 0 | 15 | 94* | x
Cc1cc(C)cc(N=C2NC(=O)/C(=C/c3cccs3)S2)c1 | 18 | -5 | -13 | 8 | 2 | -2
CCNc1ccc(C(=O)OCC(=O)NCc2ccc(C)cc2)cc1[N+](=O)[O-] | -2 | -12 | 5 | 4 | 2 | -5
O=C(Nc1nc2ccccc2s1)c1ccc(F)cc1 | 8 | -13 | -5 | 16 | 0 | 0
COc1cccc(C2c3[nH]c4ccccc4c3CCN2C(=O)Cn2cncn2)c1OC (stereo not drawn) | -14 | -51 | -9 | 7 | -1 | 0
Cc1cc(C)cc(Oc2nn[nH]n2)c1 | 19 | 2 | 71* | -1 | -2 | 9
Cc1cccc2cc(C#N)c(SCC(=O)NCC3CCCO3)nc12 (stereo not drawn) | 16 | 0 | -8 | 1 | 1 | 0
O=C(NC1CCCCCC1)C(Cc1ccccc1)n1cccc1 (stereo not drawn) | -1 | -78 | 1 | 13 | 2 | x
Cc1ccc(S(=O)(=O)N(C)CC(=O)O/N=C(\N)c2ccc([N+](=O)[O-])cc2)cc1 | -5 | 1 | 3 | -22 | -2 | -3
Cc1cc(NC(=O)CCN2C(=O)/C(=C/c3ccccc3F)SC2=S)no1 | 42 | -6 | 6 | 9 | -2 | 4
CCOC(=O)c1nc(C)sc1-c1ccnn1S(=O)(=O)c1ccccc1C(F)(F)F | -4 | -13 | -2 | 16 | -3 | x
O=S(=O)(c1ccc(-c2ccon2)s1)N1CCN(c2ccncc2)CC1 | 72* | -14 | 46 | 6 | 0 | x
O=C(CN1CCN(C/C=C/c2ccccc2)CC1)NC(=O)NC1CCCCC1 | -10 | -22 | -2 | 18 | 0 | -2
COc1ccc2c(=O)c3c(=O)n(-c4ccc(C)cc4)c(-c4ccccc4)nc3oc2c1 | 81* | 48 | 12 | 3 | -2 | x
COCc1[nH]c(=S)[nH]c(=O)c1C | 25 | -145 | 3 | 6 | -4 | x
CCOc1ccc(N(CC(=O)Nc2cccnc2)S(C)(=O)=O)cc1 | -4 | -14 | -3 | 15 | -2 | -1

Source: PubChem (several laboratories)
